Measured values as given in PubChem BioAssay AID720517 (National Center for Advancing Translational Sciences (NCATS), 2013).
Records with an inconclusive call do not appear. Where a call stands in place of a potency, no number is given. Calls of active or inactive are those of the source. The call rests on the fitted dose curve; in most records, active means well fitted activation curve with a large enough effect; inconclusive means small, poorly fitted or top-dose-only effect; inactive means flat fitted curve, though single readings scatter.

Test: qHTS for Inhibitors of Cell Surface uPA Generation: FP59 Counterscreen for Cherry-picked Compounds
Potency means the concentration at half of the fitted maximal effect.

Structure (SMILES)	Potency
O=c1[nH]c(SCc2cccc(Cl)c2)nc2ccccc12	inactive
Cc1ccc(N2C(=O)c3ccccc3C2(O)c2ccccc2)cc1 (stereo not given)	inactive
CCOc1ccc(NC(=S)N2CCC(c3ccc(C)cc3)C2)cc1 (stereo not given)	inactive
CCOc1ccc(-n2cnc3scc(-c4ccc(OC)c(OC)c4)c3c2=O)cc1	inactive
COc1ccc(C(C)=O)cc1CSC(=N)N	inactive
O=[N+]([O-])c1cccc(-c2noc(-c3cccs3)n2)c1	inactive
CCc1ccc(NC(=O)Cn2cnc([N+](=O)[O-])c2)cc1	inactive
Fc1ccc(CNc2ccccn2)cc1	inactive
COc1cc(F)ccc1S(=O)(=O)n1c(C)nc2ccccc21	inactive
CCCc1nn2c(=O)cc(CSCC(=O)Nc3ccccc3)nc2s1	inactive
CC1(C)CC(=O)C=C(c2ccc3ccccc3c2)C1	inactive
CCN1CCN(C(c2ccccc2)c2nnnn2Cc2ccc3c(c2)OCO3)CC1 (stereo not given)	inactive
Cc1ccn(CCC(=O)N2CCc3ccccc32)n1	inactive
Cc1nn(-c2ccc(F)cc2)c(C)c1NS(=O)(=O)c1ccc(Cl)cc1	inactive
S=C(Nc1ccccc1Cl)N1CCCC(c2ccccc2)=N1	23.3 µM (active)
Cc1ccc(-c2nc(CS(=O)(=O)CC(=O)NCc3cccc(F)c3)c(C)o2)cc1	inactive
COc1ccc(C2C(C(=O)c3ccc(C)o3)=C(O)C(=O)N2CC2CCCO2)cc1OC (stereo not given)	inactive
O=C1CCCc2ccccc2N1Cc1ccc(F)cc1	inactive
COc1ccc(S(=O)(=O)N2CCN(Cc3ccccc3)CC2)c(C)c1	inactive
COc1cc(CNCCc2ccccc2)cc(Br)c1OCC(=O)Nc1ccccc1C	inactive

Structure (SMILES)	Potency
Cc1cc(C)n(C(=O)c2cccc([N+](=O)[O-])c2)n1	inactive
CCOC(=O)C1CCN(CC(=O)Nc2cc(C)nn2-c2nc3ccccc3s2)CC1	inactive
CCOc1cc(C)c(S(=O)(=O)N2CCCCC2)cc1C	inactive
C[C@@H](NC(=O)c1nc[nH]c1C(=O)NCc1ccc(CNC(=O)OC(C)(C)C)cc1)c1ccccc1	58.5 µM (active)
Cc1cccc(CCNC(=O)Cc2ccc(NC3=NC4CS(=O)(=O)CC4S3)cc2)c1 (stereo not given)	inactive
Cn1c(SCC(=O)NNC(=O)c2ccc(Br)cc2)nnc1-c1cccnc1	inactive
O=C(COC(=O)c1ccc2ncsc2c1)NCc1cccc(Cl)c1	inactive
O=C(/C=C/c1cccc(Oc2ccccc2)c1)N1CCOCC1	inactive
Cc1cc(=O)n2nc(N3CCCC(C(=O)NCc4ccc(Cl)cc4)C3)sc2n1 (stereo not given)	inactive
O=C(C1CCN(c2nnc(N3CCCC3=O)s2)CC1)N1CCN(c2cccc(C(F)(F)F)c2)CC1	inactive
O=C(c1ccco1)N1CCN(c2ncccn2)CC1	inactive
Cc1ccc(CN2CCN(Cc3cc4ccccc4o3)CC2CCO)cc1 (stereo not given)	inactive
Cc1ccc(NC(=O)C(C)S)cc1 (stereo not given)	inactive
CC(=O)c1c(C)n(-c2ccccc2Br)c2ccc(O)cc12	inactive
S=C(Nc1ccccc1Oc1ccccc1)NC1CCCC1	inactive
COc1cccc(C(=O)Cn2c(NCCCO)nc3ccccc32)c1	inactive
O=C(NCCc1cn2ccsc2n1)c1cccs1	inactive
O=C(COC(=O)c1cc([N+](=O)[O-])ccc1NCCO)NCc1cccs1	inactive
COC(=O)/C(C#N)=C/c1c(N2CCN(c3ccccc3)CC2)nc2c(C)cccn2c1=O	inactive
C[C@]12CCC(O)CC1CCC1C2CC[C@]2(C)C(c3cc(C(F)(F)F)n[nH]3)CCC12 (stereo not given in full)	inactive
